# Source: PubChem BioAssay (National Center for Advancing Translational Sciences (NCATS))
# Hits are enriched below; roughly 4% of the tested compounds scored in any of these assays.
# D1 agonist: human D1 receptor agonism | HEK293 T-REx D1 cells, calcium flux, agonist mode | activation, % at 2 µM | 360,000 compounds, 1% hits; further: 0% is about no effect
# Target sequence (P21728 whole entry, looked up): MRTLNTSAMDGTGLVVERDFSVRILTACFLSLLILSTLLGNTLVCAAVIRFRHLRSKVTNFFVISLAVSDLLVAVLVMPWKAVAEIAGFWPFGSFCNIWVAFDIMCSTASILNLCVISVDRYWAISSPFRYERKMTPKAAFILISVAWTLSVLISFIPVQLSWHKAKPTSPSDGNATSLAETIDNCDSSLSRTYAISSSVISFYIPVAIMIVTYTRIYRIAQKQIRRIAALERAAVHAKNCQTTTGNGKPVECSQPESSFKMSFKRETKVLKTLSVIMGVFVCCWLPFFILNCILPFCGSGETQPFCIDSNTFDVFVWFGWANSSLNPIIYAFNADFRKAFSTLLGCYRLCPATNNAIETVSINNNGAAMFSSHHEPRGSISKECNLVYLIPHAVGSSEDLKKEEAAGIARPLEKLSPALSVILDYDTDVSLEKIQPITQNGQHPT
#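 Agonism was scored from calcium flux recorded over 180 s (1 read/s) after pintool compound addition, following a 10-cycle baseline. Cells were inducible force-coupled HEK293 TREx D1, plated overnight at 30 C and loaded with no-wash calcium dye.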
# GRP78 ERSR act: inducers of ER stress response in human glioma cells. U87-MG GRP78 promoter luciferase reporter, 16 h. Potency, µM, for the others: at the highest dose activation, hits mostly activators. 420,000 compounds, 0.02% hits. AID 602332; active means well fitted activation curve with a large enough effect; further: potency means the concentration at half of the fitted maximal effect; series mostly up to about 76 µM; % of control where 0% means no effect; nearly all actives have a fitted effect of over 35% in size
#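 Stably transfected U87-MG human glioma cells carrying a GRP78-based luminescent sensor were seeded at 1000 cells/well, pin-dosed with compounds and incubated 16 h. Luciferase reagent was then added, and end-point luminescence was read after 10 min at room temperature.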
# D1 PAM: enhances dopamine response at the human D1 receptor | potentiation, % at 10 µM | AID 504651 | P21728 | HEK293 TREx D1 cells, calcium flux, dopamine EC20 potentiation | 360,000 compounds, 0.036% hits; in the data active means potentiation above about 30%; further: 0% is about no effect
# TRHR agonist: activates the human TRH receptor | TRHR cells, calcium flux fluo-8, FDSS agonist mode | activation, % at 2 µM | 360,000 compounds, 0.18% hits; further: 0% is about no effect
#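 Agonist-mode FDSS calcium read (Ex 480/Em 530, 1 s cycles) in 1536-well TRHR cells with fluo-8 dye, after 10-cycle baseline and 23 nL compound addition; TRH at EC20 (10 nM final) added afterwards for the enhancer phase.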
# D1 antag: human D1 dopamine receptor antagonism; activity change, negative = inhibition, % at 10 µM; 360,000 compounds, 3.2% hits; HEK293 TREx D1 cells, calcium flux, dopamine EC80; active compounds read low; P21728; in the data active means activity change below about -30%; further: on the % scale 0 is the no-effect control and ±100 the full control effect
#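 Compound effects on dopamine-evoked calcium signalling were measured in tetracycline-induced HEK293 Trex D1 cells. Dopamine at EC80 followed a 180 s compound pre-read, and fluorescence was tracked kinetically for 180 s more.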
# TRHR PAM: allosteric enhancers of human TRH receptor. P34981. TRHR cells, fluo-8 calcium fluorescence, EC20 TRH enhancement. enhancement, % at 2 µM. 360,000 compounds, 0.66% hits; in the data active means enhancement above about 30%; further: 0% is about no effect
#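 Enhancer read-out: after compound pinning and an initial kinetic agonist-mode read, an EC20 of TRH (10 nM final) was injected and fluo-8 calcium signal (Ex 480/Em 530) followed at 1 s/cycle for 100 cycles in TRHR-expressing cells.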
# An asterisk follows results filed as active; · = no result given. Unless noted, no stated cut-off is given here; in the data, active means activation above about 30%; inactive means the rest.
SMILES,D1 agonist,GRP78 ERSR act,D1 PAM,TRHR agonist,D1 antag,TRHR PAM
Cc1ccc(S(=O)(=O)N(C)c2ccc(OC(=O)COc3ccccc3)cc2)cc1,·,2%,·,·,·,·
Cc1cc(C)nc(SCCC(=O)Nc2cccc3ccccc23)n1,-1,0%,-3,0,-3,1
Cc1cc(C)cc(Nc2cc(=O)n(C3CCCCC3)c(=O)[nH]2)c1,17,-6%,-4,2,-16,-4
COc1cc(C(CC(=O)N2CCN(c3ccccc3)CC2)c2c(OC)cc(OC)c3ccc(=O)oc23)cc(OC)c1OC (configuration not stated),1,-3%,-8,0,-42*,-8
Cc1cccc(-c2nn(-c3ccccc3)cc2C(=O)N(C)CC(=O)Nc2ccc(N3CCOCC3)cc2)c1,-1,1%,-3,0,-71*,0
COc1ccccc1NS(=O)(=O)c1cc(C(=O)NCC(c2ccco2)N2CCCCC2)ccc1C (configuration not stated),-2,-4%,-2,-1,2,9
CCNC(=O)C/C(C)=N/NC(=O)C12CC3CC(CC(C3)C1)C2,0,5%,-4,0,-32*,0
CCOc1ccc(N2C(=O)CC(NCCc3c[nH]c4ccccc34)C2=O)cc1 (configuration not stated),-2,-3%,-2,2,·,-3
O=C(CCNC(=O)c1ccc(Cl)cc1)Nc1ccc(F)cc1F,2,-2%,2,0,-47*,4
CCCCNC(=O)C1CCCN(S(=O)(=O)CCC)C1 (configuration not stated),-1,-4%,1,0,-32*,-3
CC(C)CCOc1cccc(OCC(=O)O)c1,7,-1%,-3,1,-1,15
O=C(Cc1ccccc1)NNC(=S)NC(=O)c1cccnc1,1,-3%,0,1,-14,7
Cc1c(C(=O)N2CCOCC2)c(S(=O)(=O)Nc2cccc(C#N)c2)c(C)n1C,2,2%,-3,0,-49*,8
CCOc1ccccc1CNCc1c(C(=O)O)c(C)n(Cc2ccc(Cl)cc2)c1C,-1,-1%,0,0,-67*,-24
O=C(Cc1cccs1)Nc1nc2c(ccc3ccccc32)s1,7,0%,-2,0,-1,4
Clc1cc2c(c(CSc3nc4ccccc4n4cccc34)c1)OCOC2,2,-2%,3,2,-47*,4
CCC(=O)N1c2ccccc2CC1C(=O)NCCCN1CCN(c2cccc(Cl)c2)CC1 (configuration not stated),1,-1%,-1,-1,-53*,3
Cc1ccccc1C(=O)NNC(=O)C1CCN(C(=O)Nc2ccccc2)CC1,0,-3%,-7,0,-45*,-2
COc1ccccc1N1CCN(S(=O)(=O)c2ccccc2)CC1,4,-4%,-3,-2,-10,-2
CCc1ccc(NC(=O)CCC(=O)c2ccc(C)cc2)cc1,1,1%,-9,-1,-9,7
CC(C)(C)c1ccc(/C=C2\Oc3cc(O)ccc3C2=O)cc1,11,13%,-3,15,-46*,-5
CC1Cc2nc(SCC(=O)N3CCOCC3)n(C)c(=O)c2S1 (configuration not stated),3,-4%,-2,0,2,-1
CC(=O)Nc1ccc(N/C=C(\C=O)c2nc3ccccc3o2)cc1,1,-2%,-3,1,3,4
O=C(NCCCN1CCN(c2ccc(F)cc2)CC1)c1ccc2nc(Cc3ccccc3)oc2c1,26,-5%,-4,1,-38*,-6
CCCOc1ccc(C(CC(=O)O)NC(=O)C(c2ccccc2)c2ccccc2)cc1 (configuration not stated),2,-4%,-2,0,1,-2
SMILES,D1 agonist,GRP78 ERSR act,D1 PAM,TRHR agonist,D1 antag,TRHR PAM
O=c1c2cc(Br)ccc2nc(-c2cccc(C(F)(F)F)c2)n1O,62*,-6%,4,15,3,-4
O=C(NCc1ccccc1)C1=C[C@H](c2coc3ccccc3c2=O)C[C@H](OCc2ccc(CO)cc2)O1,4,1%,1,1,6,5
O=C1Nc2ccccc2C12Nc1ccccc1-c1nc3ccccc3n12 (configuration not stated),37*,0%,-7,0,-25,5
COCCC(=O)N(Cc1ccc2c(c1)OCO2)C(C(=O)NC1CCCCC1)c1ccncc1 (configuration not stated),1,0%,-5,0,3,-1
CCCn1cc(SCC(=O)Nc2ccc3c(c2)OCO3)c2ccccc21,-1,-1%,0,-1,-15,1
Cc1cc(C)n2ncc(C(=O)NCCc3ccccc3)c2n1,0,0%,4,0,-33*,-3
CCSc1nnc(Cc2cc(=O)[nH]c(=O)[nH]2)n1-c1cccc(C)c1,3,-2%,-8,0,-20,-8
CC(=O)c1c(C)[nH]c(C(=O)NCc2ccccc2Cl)c1C,8,2%,-3,0,15,34*
O=C(CSc1nnc(-c2ccco2)o1)c1ccc([N+](=O)[O-])cc1,7,-2%,-4,0,23,-1
CCSc1cc(N2CCCC2)nc(-c2ccc(C)cc2)n1,5,-3%,-1,-1,9,3
O=C(COc1ccc(Cl)cc1Cl)NC(=S)Nc1ccc(CN2CCOCC2)cc1,13,-2%,-5,0,-40*,6
CN(CC(=O)Nc1cccc(F)c1)C(=O)c1cccc(S(=O)(=O)N2CCN(c3ccccc3)CC2)c1,3,-5%,-3,0,-5,-3
COc1ccc(NC(=O)NCCN2CCCCC2)cc1,5,1%,-3,0,-11,-1
Cc1ccc2c(c1)N(Cc1cccc(F)c1)C(=O)C(C)O2 (configuration not stated),8,1%,0,-1,8,-2
CCN(CC)CCNC(=O)c1ccc(NC(=O)c2cc(S(=O)(=O)N3CCCCC3)ccc2C)cc1,0,-5%,0,0,-37*,-7
O=C1S/C(=C\c2ccc(Cl)cc2)C(=O)N1CCn1cnnn1,9,3%,0,0,-20,1
CCNc1nc2c(c(=O)[nH]c(=O)n2C)n1CC(C)C,2,-3%,5,1,-5,5
CCN(CC)S(=O)(=O)c1ccc2c(c1)nc(CN(C)C(=O)Nc1ccc(C)c(F)c1)n2C,1,-2%,-1,-1,-68*,-26
Cn1c(SCC(=O)Nc2ccccc2F)nc2c([nH]c3ccccc32)c1=O,0,0%,-3,0,3,-7
O=C(CCCN1CCC(NC(=O)c2ccccc2)CC1)c1ccc(Cl)cc1,2,-2%,-6,-1,-19,2
COc1cccc(NC(=O)CN2C(=O)NC(C)(c3ccc(C)cc3)C2=O)c1 (configuration not stated),34*,3%,-9,-3,-2,6
CCOC(=O)c1cc(C)sc1NC(=O)CN1CCN(C(=O)c2ccco2)CC1,1,-6%,12,1,2,8
O=C(Nc1ccc(Br)cc1)c1cccc(S(=O)(=O)Nc2ccccn2)c1,6,-4%,-4,0,-62*,6
O=C(c1ccc(CS(=O)Cc2ccc(Cl)cc2)o1)N1CCN(c2ccc(F)cc2)CC1 (configuration not stated),17,-5%,-9,-1,-36*,5
